Screening data deposited in PubChem by several laboratories.
Bim-Mcl-1: inhibitors of Bim peptide binding to Mcl-1, primary screen, biochemical, bead-based flow cytometry, multiplex | Induced myeloid leukemia cell differentiation protein Mcl-1 (Homo sapiens), Q07820 | Bim peptide-Mcl-1 binding | inhibition, % at 10 µM | 0.1% of 190,000 active; in the data active = inhibition above about 40%
Target sequence (Q07820 whole entry, looked up): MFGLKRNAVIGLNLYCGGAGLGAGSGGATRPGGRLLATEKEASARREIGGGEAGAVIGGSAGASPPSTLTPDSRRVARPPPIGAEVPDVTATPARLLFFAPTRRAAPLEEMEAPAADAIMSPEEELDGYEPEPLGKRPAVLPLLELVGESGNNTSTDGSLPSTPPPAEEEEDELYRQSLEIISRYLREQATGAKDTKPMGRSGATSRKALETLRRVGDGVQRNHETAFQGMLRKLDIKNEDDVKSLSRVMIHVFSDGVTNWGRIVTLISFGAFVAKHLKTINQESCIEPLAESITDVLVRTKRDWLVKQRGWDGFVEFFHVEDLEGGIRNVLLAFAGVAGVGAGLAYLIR
m-calpain inh: inhibitors of pig calpain II, primary screen, biochemical, fluorogenic peptide substrate, 1536-well. purified calpain II, 30 min. inhibition, % at 16 µM. 0.37% of 220,000 active. AID 1236, 2008;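 active = inhibition above about 50%, limit read from the data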
p47phox inh: p47phox/p22phox peptide binding inhibitors, primary screen, biochemical, uHTS, NADPH oxidase regulatory subunit; inhibition, % at 24.7 µM; Neutrophil cytosol factor 1 (Homo sapiens), P14598; 0.53% of 220,000 active; fluorescence polarization, 2 h;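 active = inhibition above about 30%, limit read from the data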
Mcl1 Noxa PPI: Mcl-1/Noxa binding inhibitors, primary screen, biochemical, TR-FRET, 1536-well; Induced myeloid leukemia cell differentiation protein Mcl-1 (Homo sapiens), Q07820; TR-FRET Mcl-1/Noxa peptide binding, 2 h; inhibition, % at 21.7 µM; 1.5% of 220,000 active; AID 1022, 2008;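 active = compounds that cut the protein-peptide binding signal by more than 50% relative to plate controls in a single-dose test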;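 also: His-tagged Mcl-1 with rhodamine Noxa BH3 peptide and terbium anti-His antibody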
Mcl1 Bid PPI: Mcl-1/Bid binding inhibitors, primary screen, biochemical, TR-FRET, 1536-well; Induced myeloid leukemia cell differentiation protein Mcl-1 (Homo sapiens), Q07820; TR-FRET Mcl-1/Bid-Dy647 peptide binding; inhibition, % at 21.7 µM; 0.97% of 220,000 active; AID 1021, 2008;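 active = compounds that cut the binding signal by more than half at the single screening dose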;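 also: His-tagged Mcl-1 with europium anti-His antibody binding Bid BH3 peptide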
14-3-3 Bad inh: inhibitors of 14-3-3 zeta/Bad binding, primary screen, biochemical, TR-FRET, bovine 14-3-3 zeta; inhibition, % at 21.7 µM; TR-FRET 14-3-3zeta/Dy647-pBad peptide displacement, 1 h; 14-3-3 protein zeta/delta (Bos taurus), P63103; AID 781, 2007; 0.71% of 220,000 active;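 active = inhibition above about 70%, limit read from the data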
Target sequence (P63103 whole entry, looked up): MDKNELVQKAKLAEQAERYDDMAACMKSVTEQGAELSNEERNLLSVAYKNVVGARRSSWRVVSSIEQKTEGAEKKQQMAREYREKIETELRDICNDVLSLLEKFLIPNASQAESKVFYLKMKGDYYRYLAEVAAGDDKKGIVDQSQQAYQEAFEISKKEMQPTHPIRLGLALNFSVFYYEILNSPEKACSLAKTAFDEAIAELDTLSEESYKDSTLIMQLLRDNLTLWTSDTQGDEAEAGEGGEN
Large screens that a line does not name were inactive. In the library only some 3.4% were active in any assay of this set; here they are far more common.

O=C(Nc1nnc(-c2ccc3c(c2)OCCO3)o1)C1CCCCC1	none
Cc1cc(=O)oc2cc(OCC3CC(c4ccc(Cl)cc4)=NO3)ccc12 (stereo unspecified)	none
O=C(CSc1ccc(Cl)cc1)NC1CCCc2ccccc21 (stereo unspecified)	none
O=C(NCc1cccnc1)C(=O)NCC(c1ccco1)N1CCN(c2ccccc2F)CC1 (stereo unspecified)	none
O=C(NC1CCCc2ccccc21)c1ccc2c(c1)OCO2 (stereo unspecified)	none
CNc1sc(C(=O)c2ccccc2F)c(N)c1-c1nc2ccccc2s1	Mcl1 Noxa PPI 85.9
c1ccc2c(c1)ncn2CCCOc1ccc2c(c1)CCC2	none
CCOc1ccccc1Nc1nc(-c2sc(NC(=O)c3cccc(Cl)c3)nc2C)cs1	14-3-3 Bad inh 70.7
O=C(CCCN1C(=O)/C(=C/c2ccccc2Cl)SC1=S)NNC(=O)c1ccccc1	none
CCOC(=O)c1c(NC(=O)CN(C)C)sc(C(=O)N(CC)CC)c1C	Mcl1 Bid PPI 70.3
COC(=O)c1ccccc1NC(=O)COC(=O)/C=C/c1ccco1	Mcl1 Bid PPI 95
Cc1ccc(-n2sc3ccccc3c2=O)cc1S(=O)(=O)N1CCCCC1	p47phox inh 85, Mcl1 Noxa PPI 54
O=C(COC(=O)c1ccc(CNS(=O)(=O)c2ccc(F)c(Cl)c2)cc1)NCC1CCCCC1	none
O=C(CNC(=O)c1ccc([N+](=O)[O-])cc1)N/N=C\c1ccc(OC(=O)c2ccccc2)cc1	Mcl1 Bid PPI 75
Oc1c(Cl)cc(Cl)cc1Sc1cc(Cl)cc(Cl)c1O	Mcl1 Noxa PPI 117.1, Mcl1 Bid PPI 98.7, 14-3-3 Bad inh 78.6
Cc1ccc(NC(=O)CN2CCN(S(=O)(=O)c3cccs3)CC2)cc1S(=O)(=O)N(C)C	none
Cc1ccc(C)c2nc3sc(C(=O)N4CCOCC4)c(N)c3cc12	Mcl1 Noxa PPI 60
CC(C)(C)C1=CC=C(C(C)(C)C)C(=O)C1=O	Mcl1 Noxa PPI 89 (no result: Bim-Mcl-1)
CCn1c(S(=O)(=O)O)nc2ccccc21	none (no result: Bim-Mcl-1)
O=C1C(c2c(O)[nH]c3ccccc23)=Nc2ccccc21	p47phox inh 93.1
C#CCCCCCCC#CCN(C)C	Mcl1 Bid PPI 54.9
Cc1ccc(-c2ccc(/C=C3\C(=O)ON=C3c3ccccc3)o2)c([N+](=O)[O-])c1	none (no result: Mcl1 Noxa PPI)
C=CCc1cccc(/C=N/NC(=O)CCC(=O)Nc2ccc(C)cc2)c1O	none
CCOc1cc(S(=O)(=O)Nc2ccc(Cl)cn2)ccc1F	none
COc1ccc(C2CC(c3c(-c4ccccc4)c4cc(Cl)ccc4[nH]c3=O)=NN2S(C)(=O)=O)cc1OC (stereo unspecified)	Mcl1 Bid PPI 59
C/C=C(\C)C(=O)Nc1cccc(C2=NOC3(C2)C[C@@H](C(N)=O)N(C(=O)c2ccccc2C(=O)c2ccccc2)C3)c1 (stereo partly specified)	none (no result: Bim-Mcl-1)
COc1ccc(NC(=O)CCS(=O)(=O)c2cccc3nonc23)cc1	none
Cc1ccc(C(=O)NCC(=O)N2CCN(c3ncccn3)CC2)s1	Mcl1 Bid PPI 65.3
CS(=O)(=O)N1Cc2ccccc2CC1C(=O)O (stereo unspecified)	none
O=C(NN1CCN(Cc2ccccc2)CC1)c1ccc(Cl)cc1	none
COc1cc(S(=O)(=O)n2nc(C)cc2C)c(OC)cc1Cl	none
COc1ccc(C2=C/C(=C\c3ccc(OC(C)=O)cc3)C(=O)O2)cc1	none
C=C(C)C(=O)Nc1cccc(C2=NOC3(C2)C[C@@H](C(N)=O)N(C(=O)/C=C/C=C/C)C3)c1 (stereo partly specified)	Mcl1 Noxa PPI 97 (no result: Bim-Mcl-1)
CN1C(=O)/C(=C/c2cn(CC(=O)NCc3ccco3)c3ccccc23)NC1=S	Mcl1 Noxa PPI 72.7
CN1CCc2c(OCC(=O)N3CCCc4ccccc43)cccc2C1=O	none
Cc1nc(NC(=O)c2ccccc2)sc1-c1csc(Nc2cccc(F)c2)n1	Mcl1 Noxa PPI 55.5, 14-3-3 Bad inh 70.6
CC(=O)Nc1cccc(N(C)C)c1	none
CN(C)c1ncc(S(=O)(=O)c2ccc(Cl)cc2)c(-c2ccccc2)n1	m-calpain inh 56
O=C(CN1C2=NCCCN2c2ccccc21)c1ccc([N+](=O)[O-])cc1	none
COc1ccc(C(=O)CSc2nnc(CN3CCCC3)n2-c2ccc(F)cc2)c(OC)c1	Mcl1 Noxa PPI 52.7
COc1ccc(C(=O)Nc2ccc(C(=O)OCC(=O)c3cccc4ccccc34)cc2)cc1	Bim-Mcl-1 44
CC(NC(=O)CCc1nnc(CCCc2ccccc2)o1)c1ccccc1 (stereo unspecified)	none
CCC1(C)Cc2ccccc2-c2[nH][nH]c(=O)c21 (stereo unspecified)	none
CN1CCN(CCc2nc3cc(NC(=O)c4ccco4)ccc3n2C)CC1	m-calpain inh 54 (no result: Bim-Mcl-1)
COc1cccc(Nc2nc(-c3sc(NC(=O)c4ccco4)nc3C)cs2)c1	Bim-Mcl-1 56.0
COc1ccccc1NC(=O)CCN1CC(C)OC(C)C1 (stereo unspecified)	none
COCCCN(C(=S)Nc1cccc(Cl)c1)C(C)c1ccncc1 (stereo unspecified)	none
O=C(c1cccc(C(F)(F)F)c1)c1c[nH]c(C(=O)NCC2CCCO2)c1 (stereo unspecified)	none
Nc1ccc2c(c1)-c1ccccc1S(=O)(=O)N2	Mcl1 Noxa PPI 52
CC(C)Oc1cccc(C(=O)NC(=S)Nc2ccccc2)c1	none
CC(C)=CCN1CCN(Cc2ccc(N3CCNC3=O)cc2)CC1CCO (stereo unspecified)	none
O=C(O)C1CCCCC1C(=O)NCc1ccc(Cl)c(Cl)c1 (stereo unspecified)	none
CN(CC(=O)Nn1cnnc1)S(=O)(=O)c1ccccc1	14-3-3 Bad inh 73.2
CN(C)S(=O)(=O)c1cccc(-n2sc3ccccc3c2=O)c1	p47phox inh 93
COc1ccc(NS(=O)(=O)c2cc([N+](=O)[O-])ccc2N/N=C\c2c(C)[nH]c3ccccc23)cc1	none
COc1cccc(CN2CCN(Cc3cccn3-c3cccnc3)CC2CCO)c1 (stereo unspecified)	none
O=C1OC(c2ccccc2)/C(=C(/O)c2ccc(Cl)cc2)C1=O (stereo unspecified)	14-3-3 Bad inh 71
O=C(CCSCc1ccccc1F)NCCc1ccccc1	none
Cc1ccc(C(=O)Nc2ccccc2SCC2CSc3nc4ccccc4c(=O)n32)cc1 (stereo unspecified)	Mcl1 Bid PPI 52.8
Cc1ccc(NC(=O)Cn2c(O)c(N=NC(=O)c3cc([N+](=O)[O-])ccc3O)c3ccccc32)cc1	Mcl1 Noxa PPI 50.5 (no result: Bim-Mcl-1)
